Assay [1] is described as follows: qHTS assay to identify small molecule agonists of the vitamin D receptor (VDR) signaling pathway - cell viability counter screen (AID 743224; active = well fitted curve in the direction sought with a large enough effect in the repeat runs; an effect the other way counts as inactive or inconclusive; also: series mostly up to about 63 µM; nearly all actives have a fitted effect of over 50% in size). The method in brief:
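Cells: VDR-bla, 2,000/well, settled 4 h. Treatment: compounds in DMSO, 16 h, 37C/5% CO2. Readout: CellTiter-Glo luminescence after 30 min RT.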
Background: In qHTS, concentration-response curves come from the screen itself.

The nature of assay [2]: qHTS assay to identify small molecule antagonists of the vitamin D receptor (VDR) signaling pathway - cell viability counter screen (AID 743225; active = well fitted curve in the direction sought with a large enough effect in the repeat runs; an effect the other way counts as inactive or inconclusive; also: nearly all actives have a fitted effect of over 50% in size). The method in brief: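 Parallel cytotoxicity test: VDR-UAS-bla HEK 293T, 3 nM (final) 1-alpha,25-dihydroxyvitamin D3 with test compound, 16 h, 37C. Endpoint is CellTiter-Glo luminescence in the same wells.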
Assay [3] can be described thus: qHTS assay to identify small molecule agonists of the NFkB signaling pathway - cell viability counter screen (AID 1159515). Also: nearly all actives have a fitted effect of over 55% in size. Also: potency is read from the fitted curve at half-maximal effect. The method in brief: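 Cells are seeded (2,000 NFkB-bla ME-180 per well), rested overnight, and dosed with DMSO-dissolved compounds for 5 hr at 37 C. Viability is then read by CellTiter-Glo luminescence after 30 min at room temperature.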
Assay [4] in a line: qHTS assay to identify small molecule agonists of the endoplasmic reticulum stress response signaling pathway (AID 1159516; active = well fitted activation curve with a large enough effect in the signal ratio in the repeat runs, not every such curve was filed as active; the % refers to the signal ratio). The method in brief: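 Cells are seeded at 1,500 per well and incubated overnight. Compounds in DMSO are added for 5 hr at 37 C, then beta-lactamase FRET substrate for 2 hr at room temperature, and fluorescence at 460 and 530 nm is measured.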
A short description of assay [5]: qHTS assay to identify small molecule agonists of the endoplasmic reticulum stress response signaling pathway - cell viability counter screen (AID 1159517). Also: nearly all actives have a fitted effect of over 50% in size. Also: potency is read from the fitted curve at half-maximal effect. The method in brief: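 In parallel with the ESRE reporter read, cytotoxicity was scored by CellTiter-Glo luminescence (30 min, room temperature) on HeLa ESRE-bla cells dosed for 5 hr.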
Assay [6] in a line: qHTS assay to identify small molecule antagonists of the retinoid-related orphan receptor gamma (ROR-gamma) signaling pathway - cell viability counter screen (AID 1159520; active = well fitted curve in the direction sought with a large enough effect in the repeat runs; an effect the other way counts as inactive or inconclusive; also: nearly all actives have a fitted effect of over 50% in size). The procedure, abridged: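 Tet-on ROR gamma CHO cells were given compounds for 2 hr, then doxycycline hyclate at 1 uM final, and incubated 16 hr at 37 C. Viability was measured as ATP content by CellTiter-Glo luminescence.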

Assay [7] in a line: qHTS assay to identify small molecule agonists of the AP-1 signaling pathway - cell viability counter screen (AID 1159525). Also: nearly all actives have a fitted effect of over 55% in size. The procedure, abridged:
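Same-well cytotoxicity counter screen of the Tox21 10K library in ME-180 cells. The readout is ATP-dependent luminescence after 5 h compound treatment. Data are normalised to DMSO and tetra n-octyl ammonium bromide controls.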

The nature of assay [8]: qHTS assay to identify small molecule agonists of the AP-1 signaling pathway (AID 1159526).
Assay [9] has as its target Nuclear receptor ROR-gamma (Homo sapiens) (UniProt P51449). Briefly: qHTS assay to identify small molecule antagonists of the retinoid-related orphan receptor gamma (ROR-gamma) signaling pathway (AID 1159521; active = well fitted curve in the direction sought with a large enough effect in the repeat runs; an effect the other way counts as inactive or inconclusive; also: nearly all actives have a fitted effect of over 50% in size; also: potency is read from the fitted curve at half-maximal effect). The procedure, abridged: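 Decreased RORE-driven luciferase luminescence indicates antagonism. Tet-on RORγ CHO cells received compound, then 1 uM final doxycycline 2 h later; signal read after 16 h incubation.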

Assay [10] deals with Retinoic acid receptor RXR-alpha (Homo sapiens) (UniProt P19793). Briefly: qHTS assay to identify small molecule agonists of the RXR signaling pathway (AID 1159527). Also: nearly all actives have a fitted effect of over 35% in size. Also: potency is read from the fitted curve at half-maximal effect. The procedure, abridged: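 16 hr incubation of compound-treated RXR-alpha-UAS-bla HEK 293T cells (2% charcoal-stripped FBS, 37 C) preceded a 2 hr room-temperature LiveBLAzer FRET substrate step and blue/green fluorescence measurement.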

Records with an inconclusive call do not appear. The source made the active and inactive calls. Unless noted, calls follow the shape of the full dose curve.

Chain of Retinoic acid receptor RXR-alpha (Homo sapiens) (P19793 whole entry, looked up): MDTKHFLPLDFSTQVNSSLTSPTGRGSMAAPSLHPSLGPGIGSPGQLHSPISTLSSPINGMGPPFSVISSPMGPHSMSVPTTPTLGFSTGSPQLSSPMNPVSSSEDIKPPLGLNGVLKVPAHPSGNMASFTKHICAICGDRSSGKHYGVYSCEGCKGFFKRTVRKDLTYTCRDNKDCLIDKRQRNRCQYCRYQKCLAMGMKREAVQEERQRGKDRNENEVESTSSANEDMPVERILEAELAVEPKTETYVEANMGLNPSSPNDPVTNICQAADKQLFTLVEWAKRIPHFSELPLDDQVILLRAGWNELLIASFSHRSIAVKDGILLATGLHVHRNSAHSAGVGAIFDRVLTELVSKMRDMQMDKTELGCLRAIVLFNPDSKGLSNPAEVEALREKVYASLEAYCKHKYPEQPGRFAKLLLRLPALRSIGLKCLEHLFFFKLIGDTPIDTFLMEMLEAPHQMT

In the case of `C[C@@H]1CC2=CC(=O)CC[C@@H]2[C@H]2CC[C@@]3(C)[C@@H](CC[C@]3(C)O)[C@@H]21`, the Potency entry in assay [1], in [2], in assay [3], in [4], in assay [5] and in assay [6] was “inactive” in each case. Further, the Potency result in assay [7] and in assay [8] was “inactive” in each case.
Regarding `Clc1cc(Cl)c(-c2cc(Cl)c(Cl)cc2Cl)cc1Cl`, the Potency entry in [1], in assay [2], in assay [3], in [4], in [5] and in [6] was “inactive” each time. The Potency entry in assay [9] and in assay [7] was “inactive” each time.
`CC(C)NCC(O)c1ccccc1Cl` (stereo not drawn): the Potency result in [1], in [2], in assay [3], in [4], in assay [5] and in assay [6] was “inactive” throughout. The Potency result in assay [7], in assay [8] and in [10] was “inactive” in each case.
In the case of `CC(C)Br`, the Potency result in [1], in [2], in assay [3], in assay [4], in assay [5] and in assay [6] was “inactive” throughout. In addition, the Potency result in assay [9] and in assay [7] was “inactive” in each case.
With `Clc1ccc(C2(Cn3cncn3)OCCO2)c(Cl)c1`, the Potency result in [1], in assay [2], in assay [3], in assay [4], in assay [5] and in assay [6] was “inactive” in each case. Moreover, the Potency entry in assay [9], in assay [7] and in assay [8] was “inactive” throughout.
`CCNS(=O)(=O)C(F)(F)C(F)(F)C(F)(F)C(F)(F)C(F)(F)C(F)(F)C(F)(F)C(F)(F)F`: the Potency entry in assay [1], in assay [3], in assay [4], in assay [5], in assay [6] and in assay [9] was “inactive” each time. For the same compound, in [7], the Potency entry is “inactive”.
As for `O=[N+]([O-])c1ccccc1-c1ccccc1`, the Potency result in assay [1], in assay [2], in assay [3], in assay [4], in [5] and in [6] was “inactive” in each case. In addition, the Potency entry in [9] and in assay [7] was “inactive” in each case.
On to `COc1cnc(OC)n2nc(NS(=O)(=O)c3c(OCC(F)F)cccc3C(F)(F)F)nc12`, for which the Potency result in assay [1], in assay [2], in assay [3], in [4], in assay [5] and in [6] was “inactive” throughout. For the same compound, the Potency entry in assay [9], in [7] and in assay [8] was “inactive” throughout.
For the compound `Cc1ccn2nc(S(=O)(=O)Nc3c(F)cccc3F)nc2n1`, the Potency entry in assay [1], in assay [2], in [3], in assay [4], in assay [5] and in assay [6] was “inactive” in each case. Further, the Potency entry in assay [7], in assay [8] and in [10] was “inactive” in each case.
As for `C=CCOC(=O)c1ccccc1N`, the Potency entry in assay [1], in assay [2], in assay [3], in [4], in [5] and in assay [6] was “inactive” throughout. The Potency entry in assay [7] and in assay [8] was “inactive” in each case.
Turning to `CNN`, the Potency entry in [1], in assay [2], in [3], in [4], in assay [5] and in [6] was “inactive” throughout. Besides, the Potency entry in assay [7], in [8] and in assay [10] was “inactive” throughout.
In the case of `O=P(Cl)(Cl)Cl`, the Potency entry in [1], in [2], in assay [3], in assay [4], in assay [5] and in [6] was “inactive” throughout. Further, the Potency entry in assay [7], in [8] and in assay [10] was “inactive” in each case.
Take `O=c1[nH]c2cc(Cl)ccc2n1C1CCNCC1`: the Potency entry in [1], in assay [3], in assay [4], in assay [5], in [6] and in assay [7] was “inactive” each time. The Potency result in [8] was “inactive”.
In the case of `C[C@H]1[C@H](c2ccc(Cl)cc2)SC(=O)N1C(=O)NC1CCCCC1`, the Potency result in assay [3], in [4], in [5], in assay [7] and in assay [8] was “inactive” throughout. Moreover, the Potency in assay [9] is 48.6 µM (active).
For the compound `COC(=O)c1cc(Oc2ccc(Cl)cc2Cl)ccc1[N+](=O)[O-]`, the Potency result in [1], in [2], in [3], in assay [4], in assay [5] and in assay [7] was “inactive” each time. Moreover, the Potency result in [8] is “inactive”. The Potency in assay [9] is 54.5 µM (active).
Consider `O=C(Cl)c1ccccc1F`, for which the Potency entry in assay [1], in assay [2], in assay [3], in assay [4], in [5] and in assay [6] was “inactive” each time. The Potency result in assay [7] and in assay [8] was “inactive” each time.
For `ClC1(Cl)C2(Cl)C3(Cl)C4(Cl)C(Cl)(Cl)C5(Cl)C3(Cl)C1(Cl)C5(Cl)C24Cl` (stereo not drawn), the Potency entry in [1], in [2], in [3], in [4], in assay [5] and in assay [7] was “inactive” in each case. Further, the Potency result in [8] and in assay [10] was “inactive” in each case.
With `CCOC(=O)CCN(SN(C)C(=O)Oc1cccc2c1OC(C)(C)C2)C(C)C`, the Potency result in assay [1], in assay [2], in assay [3], in assay [4], in assay [5] and in assay [7] was “inactive” throughout. Further, the Potency in assay [9] is 30.6 µM (active).
`CCOP(=O)(Sc1ccccc1)Sc1ccccc1`: the Potency result in assay [1], in assay [2], in assay [3], in assay [4], in [5] and in assay [9] was “inactive” each time. Also, the Potency entry in [7] was “inactive”.
As for `CCC1COC(Cn2cncn2)(c2ccc(Cl)cc2Cl)O1` (stereo not drawn), the Potency entry in assay [1], in assay [2], in assay [3], in assay [4], in assay [5] and in assay [6] was “inactive” throughout. The Potency entry in [7] and in assay [8] was “inactive” throughout.
For `Cc1c([N+](=O)[O-])cc2c(c1[N+](=O)[O-])C(C)(C)CC2(C)C`, the Potency entry in [2], in assay [3], in [4], in [5], in assay [6] and in assay [7] was “inactive” throughout.
Consider `OCC(Br)CBr` (stereo not drawn), for which the Potency result in [1], in assay [2], in assay [3], in [4], in assay [5] and in [6] was “inactive” each time. Besides, the Potency result in assay [7] and in [8] was “inactive” in each case.
Regarding `CCn1cc[n+](C)c1` (tested in a mixture with another compound), the Potency result in [1], in assay [2], in assay [3], in [4], in [5] and in [6] was “inactive” throughout. The Potency entry in assay [7] and in assay [8] was “inactive” throughout.
In the case of `C=CCBr`, the Potency entry in assay [1], in [2], in [3], in assay [4], in assay [5] and in assay [7] was “inactive” throughout. The Potency result in assay [8] and in assay [10] was “inactive” each time.
In the case of `CCC[CH2][Sn]([CH2]CCC)([O]C(C)=O)[O]C(C)=O`, the Potency result in assay [2] and in assay [4] was “inactive” throughout. Also, the Potency in assay [3] was 11.1 µM (active); in assay [5], 1.97 µM (active); in [9], 0.0692 µM (active).
Take `Cc1ccc(C)c2ccccc12`: the Potency entry in assay [1], in assay [2], in [3], in [4], in assay [5] and in assay [9] was “inactive” in each case. In addition, the Potency result in assay [7] and in assay [8] was “inactive” each time.
With `CCO/N=C(\CC)C1=C(O)CC(c2c(C)cc(C)cc2C)CC1=O` (stereo not drawn), the Potency entry in assay [3], in assay [4], in [5], in assay [9], in [7] and in assay [8] was “inactive” throughout.
For `CCc1cccc(C)c1N(C(=O)CCl)[C@@H](C)COC`, the Potency entry in assay [1], in assay [3], in assay [4], in assay [5], in assay [7] and in assay [8] was “inactive” each time.
With `N#Cc1c[nH]cc1-c1cccc2c1OC(F)(F)O2`, the Potency result in assay [1], in assay [3], in [4], in assay [5], in [7] and in assay [8] was “inactive” throughout. The Potency in assay [9] was 17.2 µM (active); in assay [10] it was 1.38 µM (active).

Source of the values: PubChem BioAssay (Tox21).
